Assay [1] addresses Estrogen-related receptor gamma (Homo sapiens) (UniProt P62508). Description: ATG_ERRg_TRANS: Attagene TRANS-FACTORIAL HepG2 Assay for human Estrogen-Related Receptor gamma (ERRg) (AID 2282977; active = hit-call score of the fitted dose curve at least 0.9, where 1 is the maximum;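 note: hits increase reporter signal over DMSO so potencies reflect activators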). The following applies: HepG2 Attagene TRANS reporter, ERRg transactivation. Summed up:
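Readout: fluorescent reporter-mRNA fragments resolved by capillary electrophoresis after RT-PCR and HpaI cut. Cells: transiently transfected HepG2 carrying GAL4-UAS reporters driven by exogenous NR-Gal4 chimeras, dosed 24 h. Activity fitted upward relative to DMSO baseline.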

The target of assay [2] is Bile acid receptor (Homo sapiens) (UniProt Q96RI1). Description: ATG_FXR_TRANS: Attagene TRANS-FACTORIAL HepG2 Assay for Farnesoid X Receptor (FXR) (AID 2282979; active = hit-call score of the fitted dose curve at least 0.9, where 1 is the maximum;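 note: hits raise reporter mRNA above DMSO so AC50 marks FXR activation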). The note with it: HepG2 Attagene TRANS FXR-GAL4 reporter transcription. Put shortly: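 Transient transfection of HepG2 with multiplexed GAL4-UAS reporter units; exogenous FXR-GAL4 chimera. Dose 24 h → TriZol RNA → oligo(dT) RT → PCR, 6-FAM primer extension, HpaI cut → CE. Gain vs DMSO.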

The target of assay [3] is Oxysterols receptor LXR-alpha (Homo sapiens) (UniProt Q13133). As to the kind of experiment: ATG_LXRa_TRANS: Attagene TRANS-FACTORIAL HepG2 Assay for human Liver X Receptor alpha (LXRa) (AID 2282980; active = hit-call score of the fitted dose curve at least 0.9, where 1 is the maximum). The following applies: HepG2 Attagene TRANS reporter, LXRa transactivation. Put shortly:
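Transfect HepG2 with GAL4-UAS multiplex reporter constructs (TRANS format, chimeric receptor-GAL4); treat 24 h; extract RNA, reverse-transcribe, PCR-amplify, FAM-label, HpaI-digest; resolve fragments by capillary electrophoresis. Upward response vs DMSO.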

The target in assay [4] is Oxysterols receptor LXR-beta (Homo sapiens) (UniProt P55055). Description: ATG_LXRb_TRANS: Attagene TRANS-FACTORIAL HepG2 Assay for human Liver X Receptor beta (LXRb) (AID 2282981; active = hit-call score of the fitted dose curve at least 0.9, where 1 is the maximum). The following applies: HepG2 Attagene TRANS GAL4-LXRb reporter, mRNA. Summed up: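 Readout: fluorescent reporter mRNA fragments resolved by capillary electrophoresis after RT-PCR. System: transiently transfected human HepG2, exogenous LXRb-Gal4 chimera driving GAL4-UAS reporter, 24 h dosing. Activity fitted upward against DMSO baseline.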

The target of assay [5] is Hepatocyte nuclear factor 4-alpha (Homo sapiens) (UniProt P41235). As to the kind of experiment: ATG_HNF4a_TRANS: Attagene TRANS-FACTORIAL HepG2 Assay for human Hepatocyte Nuclear Factor 4 alpha (HNF4a) (AID 2282982; active = hit-call score of the fitted dose curve at least 0.9, where 1 is the maximum). The following applies: HepG2 HNF4a transactivation reporter, mRNA readout. Put shortly:
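Transient MRTU transfection of HepG2, 24 h dosing. Readout: reporter mRNA via RT-PCR + capillary electrophoresis, fluorescence; activity fit upward relative to DMSO control.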

A short description of assay [6]: ATG_M_06_TRANS: Attagene TRANS-FACTORIAL HepG2 Assay for M06 Transcription Factor (Internal Marker) (AID 2282983; active = hit-call score of the fitted dose curve at least 0.9, where 1 is the maximum;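 note: reporter transcript level by RT-PCR then capillary electrophoresis fluorescence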). The note with it: HepG2 Attagene TRANS M06 internal marker reporter. Summed up:
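Background control endpoint: reporter mRNA from transiently transfected HepG2 after 24 h dosing, detected by RT-PCR with capillary electrophoresis fluorescence. Analysed for gain versus DMSO.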

The target in assay [7] is Nuclear respiratory factor 1 (Homo sapiens) (UniProt Q16656). Description: ATG_NRF1_CIS: Attagene CIS-FACTORIAL HepG2 Assay for human Nuclear Respiratory Factor 1 (NRF1) Orphan Gene (AID 2282987). The note with it: HepG2 NRF1 cis-element reporter, Attagene multiplex; actives raise or lower the signal. Put shortly:
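Reporter mRNA induction or loss in HepG2 cells after 24 h dosing; cis-regulated reporter constructs report endogenous transcription-factor activity. Quantified by RT-PCR/capillary electrophoresis fluorescence, DMSO-referenced.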

Assay [8] can be described thus: ATG_NFI_CIS: Attagene CIS-FACTORIAL HepG2 Assay for human Nuclear Factor I (NFI) (AID 2282989). The following applies: HepG2 cis-regulatory reporter, NFI response element transcription; actives raise or lower the signal. Summed up: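 Cells: human liver HepG2, transiently transfected with promoter-regulated reporter transcription units. Exposure 24 h. Detection: fluorescent RT-PCR products separated by capillary electrophoresis, normalised to DMSO negative control.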

In assay [9] the target is Myc proto-oncogene protein (Homo sapiens) (UniProt P01106). Description: ATG_Myc_CIS: Attagene CIS-FACTORIAL HepG2 Assay for human Myelocytomatosis (Myc) Proto-Oncogene Transcription Factor (AID 2282990). The note with it: HepG2, Attagene cis-reporter transcription factor activity; actives raise or lower the signal. Summed up: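 Read-out: fluorescent reporter mRNA fragments resolved by capillary electrophoresis after RT-PCR. Human HepG2 liver cells carried transfected cis-element reporter units and were dosed for 24 h. Gain or loss of signal fitted relative to DMSO baseline.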

Assay [10] is described as follows: ATG_NF_kB_CIS: Attagene CIS-FACTORIAL HepG2 Assay for human Nuclear Factor Kappa B (NF-kB) (AID 2282991). The following applies: HepG2 Attagene cis-factorial NF-kB reporter mRNA; actives raise or lower the signal. Summed up:
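DMSO served as negative control and baseline for bidirectional curve fitting. Transiently transfected HepG2 cells were dosed for 24 h, then reporter transcripts were measured by RT-PCR with capillary electrophoresis detection.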

Assay [11] in a line: ATG_NRF2_ARE_CIS: Attagene CIS-FACTORIAL HepG2 Assay for human Nuclear Factor Erythroid 2 Related Factor 2 (NFR2) response to Antioxidant Response Elements (ARE) (AID 2282992).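 For AC50: reporter mRNA level measured by RT-PCR and capillary electrophoresis fluorescence.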 The following applies: HepG2 Attagene ARE/NRF2 reporter, transcription factor activity; actives raise or lower the signal. Put shortly: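 Fluorescence intensity of reporter-specific cDNA fragments, separated by capillary electrophoresis, reflects mRNA induction in transfected HepG2 cells at 24 h. Activity is fitted bidirectionally, DMSO serving as baseline.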

The nature of assay [12]: ATG_Oct_MLP_CIS: Attagene CIS-FACTORIAL HepG2 Assay for human Octamer-Binding Transcription Factor (Oct) (AID 2282993). The following applies: HepG2 Attagene cis-factorial Oct reporter, mRNA; actives raise or lower the signal. Put shortly: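 HepG2, transient MRTU transfection, cis promoter elements; 24 h dosing; RT-PCR/CE fluorescence read-out of reporter mRNA; fit both directions vs DMSO.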

Assay [13] concerns the target Cellular tumor antigen p53 (Homo sapiens) (UniProt P04637). As to the kind of experiment: ATG_p53_CIS: Attagene CIS-FACTORIAL HepG2 Assay for human p53 Transcription Factor (AID 2282994). The note with it: HepG2 p53 cis-element reporter, Attagene mRNA; actives raise or lower the signal. Put shortly: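 Transiently transfected HepG2 (multiple cis reporter transcription units); exposure 24 h; reporter RNA via RT-PCR, 6-FAM extension, 2 h HpaI digest at 37 C, CE detection; DMSO baseline.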

Assay [14] in a line: BSK_3C_TissueFactor: BioMAP Diversity Plus: 3C Assay for Tissue Factor Biomarker Activity (AID 2282997). The note with it: BioMAP 3C HUVEC, tissue factor biomarker readout; actives raise or lower the signal. Summed up: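 After a 24 h chemical exposure of primary human umbilical vein endothelial cells, Tissue Factor levels were quantified by ELISA.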
Assay [15] is described as follows: BSK_3C_uPAR: BioMAP Diversity Plus: 3C Assay for Urokinase-type plasminogen activator receptor (uPAR) Biomarker Activity (AID 2282998). The following applies: BioMAP 3C HUVEC, uPAR biomarker ELISA; actives raise or lower the signal. Summed up:
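A multiplexed primary-cell system built on human umbilical vein endothelium was used, with chemical present for 24 h before reading. Cell-surface uPAR was detected by ELISA; signal change in either direction counted against DMSO.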
(ELISA stands for enzyme-linked immunosorbent assay.)

A short description of assay [16]: BSK_4H_Eotaxin3: BioMAP Diversity Plus: 4H Assay for Eotaxin 3 Biomarker Activity (AID 2283000).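 For outcome: CCL26 protein level quantified by ELISA in parallel with SRB cytotoxicity check.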 The note with it: primary human endothelial cells (HUVEC); actives raise or lower the signal. Summed up: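 Chemicals were added to human umbilical vein endothelium cultures, and Eotaxin-3 was quantified by ELISA at 24 h. Values were derived by bidirectional fitting with DMSO serving as negative control and activity baseline.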

Assay [17] in a line: ATG_M_32_TRANS: Attagene TRANS-FACTORIAL HepG2 Assay for M32 Transcription Factor (Internal Marker) (AID 2282984; active = hit-call score of the fitted dose curve at least 0.9, where 1 is the maximum;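 note: transcript level of a background control reporter unit measured by RT-PCR and capillary electrophoresis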). The note with it: HepG2 Attagene TRANS M32 internal marker reporter. Put shortly:
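Read-out: fluorescent reporter cDNA fragments resolved by capillary electrophoresis after RT-PCR of total RNA. Transfected HepG2 cells were exposed to chemical for 24 h. Activity scored in the positive direction relative to DMSO.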

Assay [18] deals with Nuclear receptor subfamily 4 group A member 2 (Homo sapiens) (UniProt P43354). As to the kind of experiment: ATG_NURR1_TRANS: Attagene TRANS-FACTORIAL HepG2 Assay for human Nuclear Receptor Related Protein 1 (NURR1) (AID 2282985; active = hit-call score of the fitted dose curve at least 0.9, where 1 is the maximum). The note with it: HepG2 Attagene TRANS reporter, mRNA readout. Summed up: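 Read-out: reporter mRNA induction by RT-PCR plus capillary electrophoresis with fluorescence detection, after 24 h dosing of transfected HepG2 cells. Exogenous NR-Gal4 chimera activity drives GAL4-UAS reporter; activity fitted upward versus DMSO.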

For assay [19], the target named is Transcriptional activator Myb (Homo sapiens) (UniProt P10242). As to the kind of experiment: ATG_Myb_CIS: Attagene CIS-FACTORIAL HepG2 Assay for human Myeloblastosis (Myb) Proto-Oncogene Transcription Factor (AID 2282986). The note with it: HepG2 Attagene CIS-FACTORIAL Myb reporter transcription; actives raise or lower the signal. Put shortly: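 Using HepG2 liver cells bearing transiently transfected cis-promoter reporter constructs, the assay measures induction or loss of reporter mRNA after 24 hours of dosing. Detection used fluorescently labeled RT-PCR products separated by capillary electrophoresis.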

Where “and” joins values, the source holds several entries; their conditions need not be identical. Equal entries are not always repeated. Inconclusive results are not listed. The source holds several records for some structures; these can differ, active in one and inactive in another. Calls of active or inactive are those of the source. Rule for the calls, unless noted: active = hit-call score of the fitted dose curve at least 0.9, where 1 is the maximum; inactive = score below 0.9.

Sequence of Hepatocyte nuclear factor 4-alpha (Homo sapiens) (P41235 whole entry, looked up): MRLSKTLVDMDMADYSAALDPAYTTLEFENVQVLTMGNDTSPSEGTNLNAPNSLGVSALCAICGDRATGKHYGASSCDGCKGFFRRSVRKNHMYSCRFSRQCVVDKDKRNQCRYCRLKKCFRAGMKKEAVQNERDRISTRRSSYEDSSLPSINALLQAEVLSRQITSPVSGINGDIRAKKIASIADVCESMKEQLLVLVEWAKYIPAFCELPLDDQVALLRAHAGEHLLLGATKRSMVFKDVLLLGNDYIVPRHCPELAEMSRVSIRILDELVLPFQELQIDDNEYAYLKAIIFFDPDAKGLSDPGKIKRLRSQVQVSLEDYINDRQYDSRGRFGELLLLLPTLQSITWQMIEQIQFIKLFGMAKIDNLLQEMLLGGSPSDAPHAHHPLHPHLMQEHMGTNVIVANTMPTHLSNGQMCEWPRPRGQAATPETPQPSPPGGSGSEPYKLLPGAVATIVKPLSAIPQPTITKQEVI
Sequence of Myc proto-oncogene protein (Homo sapiens) (P01106 whole entry, looked up, the tested form may be a part): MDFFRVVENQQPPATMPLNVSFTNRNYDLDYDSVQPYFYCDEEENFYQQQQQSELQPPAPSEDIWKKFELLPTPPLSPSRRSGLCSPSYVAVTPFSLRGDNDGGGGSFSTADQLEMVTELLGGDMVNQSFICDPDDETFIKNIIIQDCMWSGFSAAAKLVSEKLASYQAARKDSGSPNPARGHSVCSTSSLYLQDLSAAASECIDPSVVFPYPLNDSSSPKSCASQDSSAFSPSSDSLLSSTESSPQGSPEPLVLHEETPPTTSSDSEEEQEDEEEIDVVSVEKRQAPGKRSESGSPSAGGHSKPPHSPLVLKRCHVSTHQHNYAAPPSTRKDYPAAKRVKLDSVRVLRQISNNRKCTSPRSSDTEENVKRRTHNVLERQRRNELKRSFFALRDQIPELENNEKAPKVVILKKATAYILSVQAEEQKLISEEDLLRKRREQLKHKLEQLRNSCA
Sequence of Transcriptional activator Myb (Homo sapiens) (P10242 whole entry, looked up): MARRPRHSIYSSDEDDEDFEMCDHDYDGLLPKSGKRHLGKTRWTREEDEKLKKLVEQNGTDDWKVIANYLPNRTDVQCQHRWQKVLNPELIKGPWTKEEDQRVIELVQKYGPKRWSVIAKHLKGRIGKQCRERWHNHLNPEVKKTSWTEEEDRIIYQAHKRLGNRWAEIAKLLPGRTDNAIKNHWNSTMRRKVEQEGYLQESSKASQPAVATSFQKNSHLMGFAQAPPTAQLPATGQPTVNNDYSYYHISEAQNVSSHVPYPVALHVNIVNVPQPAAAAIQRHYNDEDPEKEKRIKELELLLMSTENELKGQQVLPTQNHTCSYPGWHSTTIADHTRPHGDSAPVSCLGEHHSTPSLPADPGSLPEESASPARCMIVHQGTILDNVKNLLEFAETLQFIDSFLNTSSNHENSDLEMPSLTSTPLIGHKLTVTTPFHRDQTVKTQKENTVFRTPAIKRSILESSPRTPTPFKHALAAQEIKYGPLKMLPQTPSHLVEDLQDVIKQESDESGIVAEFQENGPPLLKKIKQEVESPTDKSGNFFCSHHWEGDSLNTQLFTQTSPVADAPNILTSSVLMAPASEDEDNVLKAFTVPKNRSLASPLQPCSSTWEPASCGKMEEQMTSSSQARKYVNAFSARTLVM
Sequence of Nuclear receptor subfamily 4 group A member 2 (Homo sapiens) (P43354 whole entry, looked up, the tested form may be a part): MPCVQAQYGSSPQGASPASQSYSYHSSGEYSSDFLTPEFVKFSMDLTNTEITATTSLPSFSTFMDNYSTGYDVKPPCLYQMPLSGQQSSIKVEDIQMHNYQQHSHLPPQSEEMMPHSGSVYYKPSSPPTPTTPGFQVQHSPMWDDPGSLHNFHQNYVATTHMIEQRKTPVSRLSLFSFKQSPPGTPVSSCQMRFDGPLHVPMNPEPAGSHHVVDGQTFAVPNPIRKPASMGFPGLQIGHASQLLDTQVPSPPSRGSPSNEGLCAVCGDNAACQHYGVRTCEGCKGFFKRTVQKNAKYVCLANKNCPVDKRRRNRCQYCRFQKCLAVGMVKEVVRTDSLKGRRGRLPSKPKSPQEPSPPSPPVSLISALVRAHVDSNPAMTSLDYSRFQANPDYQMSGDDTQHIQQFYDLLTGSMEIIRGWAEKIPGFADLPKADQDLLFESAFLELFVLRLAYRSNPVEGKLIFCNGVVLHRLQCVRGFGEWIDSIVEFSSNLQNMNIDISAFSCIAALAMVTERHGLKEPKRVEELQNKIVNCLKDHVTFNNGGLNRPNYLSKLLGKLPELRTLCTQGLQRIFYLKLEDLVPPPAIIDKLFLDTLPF
Sequence of Cellular tumor antigen p53 (Homo sapiens) (P04637 whole entry, looked up): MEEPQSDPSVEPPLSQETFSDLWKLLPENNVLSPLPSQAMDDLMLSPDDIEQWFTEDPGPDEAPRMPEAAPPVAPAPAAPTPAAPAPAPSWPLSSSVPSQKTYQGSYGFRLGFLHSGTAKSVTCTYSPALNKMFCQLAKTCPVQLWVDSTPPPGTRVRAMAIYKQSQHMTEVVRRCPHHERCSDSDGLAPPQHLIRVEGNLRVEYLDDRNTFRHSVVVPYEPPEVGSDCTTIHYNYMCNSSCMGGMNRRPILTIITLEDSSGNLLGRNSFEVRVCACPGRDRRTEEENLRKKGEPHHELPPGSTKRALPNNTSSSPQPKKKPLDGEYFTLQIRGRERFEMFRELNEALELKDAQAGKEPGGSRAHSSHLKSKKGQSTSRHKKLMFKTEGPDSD
Sequence of Oxysterols receptor LXR-beta (Homo sapiens) (P55055 whole entry, looked up, the tested form may be a part): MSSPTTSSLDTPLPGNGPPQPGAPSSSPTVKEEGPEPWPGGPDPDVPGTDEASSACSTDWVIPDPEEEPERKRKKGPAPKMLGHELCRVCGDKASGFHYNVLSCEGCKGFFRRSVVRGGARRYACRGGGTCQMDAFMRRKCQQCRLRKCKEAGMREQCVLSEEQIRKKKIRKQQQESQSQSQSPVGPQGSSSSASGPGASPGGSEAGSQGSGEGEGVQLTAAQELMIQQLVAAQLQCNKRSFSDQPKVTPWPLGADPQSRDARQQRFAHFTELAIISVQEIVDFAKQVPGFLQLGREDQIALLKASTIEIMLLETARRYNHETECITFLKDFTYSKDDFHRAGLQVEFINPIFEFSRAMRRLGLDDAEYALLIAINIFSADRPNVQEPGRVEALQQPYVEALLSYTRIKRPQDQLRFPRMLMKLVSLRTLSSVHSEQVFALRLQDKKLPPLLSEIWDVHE
Sequence of Nuclear respiratory factor 1 (Homo sapiens) (Q16656 whole entry, looked up): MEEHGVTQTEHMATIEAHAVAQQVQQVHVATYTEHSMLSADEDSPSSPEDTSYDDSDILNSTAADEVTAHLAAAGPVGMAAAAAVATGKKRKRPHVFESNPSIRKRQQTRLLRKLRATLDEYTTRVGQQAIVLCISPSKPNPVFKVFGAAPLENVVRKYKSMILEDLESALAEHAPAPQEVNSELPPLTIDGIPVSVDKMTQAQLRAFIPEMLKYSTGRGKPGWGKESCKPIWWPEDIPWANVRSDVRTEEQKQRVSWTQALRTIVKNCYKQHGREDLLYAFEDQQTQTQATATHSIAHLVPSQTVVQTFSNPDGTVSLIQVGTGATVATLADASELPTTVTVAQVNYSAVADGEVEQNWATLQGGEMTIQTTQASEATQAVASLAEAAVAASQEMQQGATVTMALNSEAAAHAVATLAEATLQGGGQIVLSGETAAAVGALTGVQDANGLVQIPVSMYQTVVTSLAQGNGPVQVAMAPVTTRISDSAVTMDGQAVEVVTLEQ
Sequence of Bile acid receptor (Homo sapiens) (Q96RI1 whole entry, looked up, the tested form may be a part): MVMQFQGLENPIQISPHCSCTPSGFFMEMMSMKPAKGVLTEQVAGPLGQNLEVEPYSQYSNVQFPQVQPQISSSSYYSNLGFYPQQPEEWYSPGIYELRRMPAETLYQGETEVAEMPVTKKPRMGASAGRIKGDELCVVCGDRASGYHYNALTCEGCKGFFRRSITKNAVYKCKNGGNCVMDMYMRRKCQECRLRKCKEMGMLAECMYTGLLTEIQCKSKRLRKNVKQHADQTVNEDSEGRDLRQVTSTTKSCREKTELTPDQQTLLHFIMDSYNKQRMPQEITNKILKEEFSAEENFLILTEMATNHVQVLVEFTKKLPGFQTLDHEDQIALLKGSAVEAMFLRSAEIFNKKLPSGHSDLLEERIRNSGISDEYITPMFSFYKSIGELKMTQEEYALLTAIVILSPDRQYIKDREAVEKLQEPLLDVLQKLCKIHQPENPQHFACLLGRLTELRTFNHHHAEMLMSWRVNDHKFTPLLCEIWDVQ
Sequence of Oxysterols receptor LXR-alpha (Homo sapiens) (Q13133 whole entry, looked up, the tested form may be a part): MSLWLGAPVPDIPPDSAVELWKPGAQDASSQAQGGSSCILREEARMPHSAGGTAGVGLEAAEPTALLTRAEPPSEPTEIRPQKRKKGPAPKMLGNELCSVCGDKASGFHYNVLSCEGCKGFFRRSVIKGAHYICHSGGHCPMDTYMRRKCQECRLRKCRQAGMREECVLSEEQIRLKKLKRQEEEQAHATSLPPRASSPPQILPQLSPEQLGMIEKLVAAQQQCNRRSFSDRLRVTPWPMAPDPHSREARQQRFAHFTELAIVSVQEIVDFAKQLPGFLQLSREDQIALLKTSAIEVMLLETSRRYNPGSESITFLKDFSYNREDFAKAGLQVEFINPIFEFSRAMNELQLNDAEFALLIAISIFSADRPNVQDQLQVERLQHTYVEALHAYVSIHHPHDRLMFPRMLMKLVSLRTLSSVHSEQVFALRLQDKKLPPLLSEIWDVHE
Sequence of Estrogen-related receptor gamma (Homo sapiens) (P62508 whole entry, looked up, the tested form may be a part): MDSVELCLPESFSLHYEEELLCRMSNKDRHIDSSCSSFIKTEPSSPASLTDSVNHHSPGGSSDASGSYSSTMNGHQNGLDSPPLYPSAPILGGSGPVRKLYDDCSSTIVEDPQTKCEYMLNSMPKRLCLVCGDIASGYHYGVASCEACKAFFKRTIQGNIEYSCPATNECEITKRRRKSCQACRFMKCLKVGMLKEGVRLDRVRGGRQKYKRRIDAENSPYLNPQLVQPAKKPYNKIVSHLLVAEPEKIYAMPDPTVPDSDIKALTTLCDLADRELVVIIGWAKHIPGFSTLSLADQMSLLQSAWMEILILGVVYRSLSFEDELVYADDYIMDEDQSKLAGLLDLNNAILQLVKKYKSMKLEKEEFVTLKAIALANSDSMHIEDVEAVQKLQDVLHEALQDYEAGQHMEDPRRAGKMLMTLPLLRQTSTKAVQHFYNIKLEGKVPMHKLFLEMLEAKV

Usually AC50 stands for the concentration giving half of the maximal activity seen. Take `CCC(C)c1cc([N+](=O)[O-])cc([N+](=O)[O-])c1O` (stereo not drawn): the molecule was classed as inactive in assay [1], in assay [2], in assay [3], in [4], in [5] and in assay [6]. The call in [7], in assay [8], in [9], in assay [10], in [13] and in assay [14] was inactive. Further, the AC50 in [11] was 14.1 µM (active); in assay [12], 16.4 µM (active); in assay [15] it was 9.09 µM (active); in assay [16], 11.3 µM (active).
Regarding `C[C@]12CCC(=O)C=C1CC[C@@H]1[C@@H]2CC[C@@]2(C)[C@H]1CC[C@]2(C)O`, the outcome in [2], in [3], in [4], in assay [5], in assay [6] and in [17] was inactive. For the same molecule, the molecule was called inactive in [18], in assay [19], in assay [7], in [8], in assay [9] and in assay [12]. The result in [13], in [14] and in assay [15] was inactive. Also, the AC50 in assay [7] is 21.6 µM (active); in assay [11], 60.3 µM (active) and 53.6 µM (active) and 91.5 µM (active); in assay [13], 58.8 µM (active).
With `CC(C)(O)C(=O)Nc1ccc([N+](=O)[O-])c(C(F)(F)F)c1`, the molecule was classed as inactive in [1], in assay [3], in [4], in assay [5], in [6] and in assay [17]. For the same molecule, the call in assay [18], in [19], in [7], in assay [8], in assay [9] and in [11] was inactive. In addition, the call in assay [12], in assay [13], in assay [14], in assay [15] and in [16] was inactive. Besides, the AC50 in assay [11] was 45.1 µM (active) and 15.9 µM (active) and 54.5 µM (active); in assay [12] it was 38.9 µM (active).

Source of the values: PubChem BioAssay (EPA / NIEHS).
